Test results from the supplement of paper PMC13380429.

Test system: Vero E6 infected with SARS-CoV-2
Experiment: inhibition of SARS-CoV-2 cytopathic effect; higher = more antiviral protection, active = above 15
Settings: 48 h

Measured: inhibition of SARS-CoV-2 cytopathic effect

Nc1ccc(S(=O)(=O)NC(=O)c2ccccc2)cc1 [sulfabenzamide]
inactive: 1 nM -2.34% | 8.33 nM -0.25% | 100 nM -1.3% | 833.33 nM -0.48% | 10000 nM -0.81%

N#Cc1c(Oc2ccc(F)c(NC(=O)Cc3cccc(C(F)(F)F)c3)c2)ccc2nc(NC(=O)C3CC3)sc12
inactive: 1 nM 0.58% | 8.33 nM 2.74% | 100 nM 2.56% | 833.33 nM 0.34% | 10000 nM -7.91%

NCC(CC(=O)O)c1ccccc1 (stereo not given) [fenigam]
inactive: 1 nM -0.57% | 8.33 nM 0.98% | 100 nM 0.48% | 833.33 nM -0.72% | 10000 nM 1.87%

O=c1[nH]cnc2c1cnn2[C@@H]1O[C@H](CO)[C@@H](O)[C@H]1O [allopurinol-riboside]
inactive: 1 nM 0.99% | 8.33 nM 0.92% | 100 nM 2.88% | 833.33 nM 0.52% | 10000 nM 1.75%

CC(C)C(=O)c1c(C(C)C)nn2ccccc12 [ibudilast]
inactive: 1 nM 2.15% | 8.33 nM 6.68% | 100 nM 5.43% | 833.33 nM 7.59% | 10000 nM 2.39%

O=C[C@H](F)[C@@H](O)[C@@H](O)[C@H](O)CO [2-fluoro-2-deoxy-D-galactose]
inactive: 1 nM 1.5% | 8.33 nM 1.13% | 100 nM 1.44% | 833.33 nM 1.15% | 10000 nM 0.92%

CC(OC(=O)NCC1(CC(=O)O)CCCCC1)OC(=O)C(C)C (stereo not given) [gabapentin-enacarbil]
inactive: 1 nM -7.45% | 8.33 nM -8.92% | 100 nM -4.27% | 833.33 nM -4.9% | 10000 nM -8.44%

O=c1cc(N2CCOCC2)oc2c1ccc1ccccc12
inactive: 1 nM -1.26% | 8.33 nM 2.98% | 100 nM -0.06% | 833.33 nM 0.08% | 10000 nM -1.32%

Cc1cc(CCCOc2c(C)cc(-c3noc(C(F)(F)F)n3)cc2C)on1 [pleconaril]
inactive: 1 nM 2.59% | 8.33 nM 0.33% | 100 nM -1.07% | 833.33 nM 0.02% | 10000 nM -1.34%

CCC(=O)NC1CCc2cccc(OC)c2C1 (stereo not given)
inactive: 1 nM 0.92% | 8.33 nM 1.4% | 100 nM 2.16% | 833.33 nM 7.57% | 10000 nM 4.57%

O=C1Nc2ccc(Cl)c3c2C1(CCCCN1CC=C(c2ccc(Cl)cc2)CC1)CCC3 (stereo not given)
inactive: 1 nM 0.36% | 8.33 nM -1.45% | 100 nM -2.5% | 833.33 nM -2.84% | 10000 nM -3.25%

O=C(O)c1ccccc1S [o-mercapto-benzoic-acid]
inactive: 1 nM -1.65% | 8.33 nM -0.03% | 100 nM 0.12% | 833.33 nM -2.81% | 10000 nM -0.55%

Cc1c2oc3c(C)ccc(C(=O)N[C@@H]4C(=O)N[C@@H](C(C)C)C(=O)N5CCC[C@H]5C(=O)N(C)CC(=O)N(C)[C@@H](C(C)C)C(=O)O[C@@H]4C)c3nc-2c(C(=O)N[C@@H]2C(=O)N[C@@H](C(C)C)C(=O)N3CCC[C@H]3C(=O)N(C)CC(=O)N(C)[C@@H](C(C)C)C(=O)O[C@@H]2C)c(N)c1=O [actinomycin-d]
inactive: 1 nM -0.33% | 8.33 nM 1.99% | 100 nM 0.83% | 833.33 nM -8.47% | 10000 nM -14.8%

O=C(O)C[C@H]1CC[C@H](c2ccc(-c3ccc(Nc4ccc(C(F)(F)F)nc4)cn3)cc2)CC1
inactive: 1 nM -1.27% | 8.33 nM 0.84% | 100 nM -0.93% | 833.33 nM -2.65% | 10000 nM 1.98%

CO[C@H]1C[C@H](O[C@@H]2/C(C)=C/C[C@@H]3C[C@@H](C[C@]4(CC[C@H](C)[C@@H](C5CCCCC5)O4)O3)OC(=O)[C@@H]3C=C(C)/C(=N/O)[C@H]4OC/C(=C\C=C\[C@@H]2C)[C@]43O)O[C@@H](C)[C@@H]1O [selamectin]
inactive: 1 nM -1.61% | 8.33 nM 0.4% | 100 nM -0.73% | 833.33 nM 2.72%
active: 10000 nM 16.1%

Fc1ccc(Cl)cc1-c1nc(Nc2ccncc2)c2nccnc2n1
inactive: 1 nM -0.85% | 8.33 nM 0.45% | 100 nM -1.96% | 833.33 nM -3.87% | 10000 nM -7.46%

COc1ccc(-c2cc3nccn3c(Nc3ncccc3C(N)=O)n2)cc1OC
inactive: 1 nM -3.34% | 8.33 nM -0.9% | 100 nM -4.75% | 833.33 nM -2.69% | 10000 nM -6.9%

OC(CCCN1CCCCC1)(c1ccccc1)c1ccccc1 [diphenidol]
inactive: 1 nM -5.55% | 8.33 nM -3.34% | 100 nM -2.4% | 833.33 nM -1.92% | 10000 nM -2.8%

Cn1cc(-c2ccc3nnc(C(F)(F)c4ccc5ncccc5c4)n3n2)cn1
inactive: 1 nM 0.45% | 8.33 nM 2.96% | 100 nM 4.23% | 833.33 nM 0.5% | 10000 nM 6.76%

Cc1ccc(NC(=O)c2cccc(N(C)C)c2)cc1NC(=O)c1ccc(O)cc1
inactive: 1 nM -3.41% | 8.33 nM -1.26% | 100 nM 6.65% | 833.33 nM 1.14% | 10000 nM 6.69%

O=C(NCc1ccccc1)OCCO [buramate]
inactive: 1 nM -3.11% | 8.33 nM -3.15% | 100 nM -10.9% | 833.33 nM 1.79% | 10000 nM 0.54%

CCOc1ccccc1OCC1CNCCO1 (stereo not given) [viloxazine]
inactive: 1 nM 5.7% | 8.33 nM 7.03% | 100 nM 7.67% | 833.33 nM 2.71% | 10000 nM 3.05%

CCOc1cc(N2CCC(O)CC2)ccc1Nc1ncc2c(n1)N(C)c1ccccc1C(=O)N2C
inactive: 1 nM 1.68% | 8.33 nM 1.49% | 100 nM 1.28% | 833.33 nM -1.36% | 10000 nM -1.31%

Cc1csc(-c2nnc(Nc3ccc(Oc4ncccc4-c4ccnc(N)n4)cc3)c3ccccc23)c1
inactive: 1 nM -1.03% | 8.33 nM -3.23% | 100 nM -5.41% | 833.33 nM -4.07% | 10000 nM -4.59%

CC1(C)CCC(C)(C)c2cc(C3(c4ccc5cc(C(=O)O)ccc5c4)SCCS3)ccc21
inactive: 1 nM -0.61% | 8.33 nM 2.69% | 100 nM 1.81% | 833.33 nM 1.35% | 10000 nM 2.66%

Nc1cc(-c2ccncc2)c[nH]c1=O [amrinone]
inactive: 1 nM 3.03% | 8.33 nM 3.76% | 100 nM -3.46% | 833.33 nM -6.26% | 10000 nM 1.36%

Cn1cncc1[C@@](N)(c1ccc(Cl)cc1)c1ccc2c(c1)c(-c1cccc(Cl)c1)cc(=O)n2C [tipifarnib]
inactive: 1 nM 0.24% | 8.33 nM 0.1% | 100 nM 1.79% | 833.33 nM 2.2% | 10000 nM -9.4%

O=C(NCC1CCOCC1)c1cnc(Nc2ccc(Cl)cc2Cl)nc1C(F)(F)F
inactive: 1 nM -0.74% | 8.33 nM 0.36% | 100 nM 0.86% | 833.33 nM 1.5% | 10000 nM 3.56%

O=C(O)c1c2ccccc2cc2ccccc12 [9-anthracenecarboxylic-acid]
inactive: 1 nM -4.6% | 8.33 nM 2.11% | 100 nM 0.63% | 833.33 nM 1.03% | 10000 nM -2.02%

Nc1cccc(-c2cc3c(Oc4cccc(O)c4)ncnc3[nH]2)c1
inactive: 1 nM 4.09% | 8.33 nM 0.18% | 100 nM -2.41% | 833.33 nM -3.87% | 10000 nM -11.4%

CC(C)[C@H](CO)Nc1nc(Nc2cc(N)cc(Cl)c2)c2ncn(C(C)C)c2n1 [aminopurvalanol-a]
inactive: 1 nM 4.14% | 8.33 nM 0.51% | 100 nM -1.34% | 833.33 nM -0.35% | 10000 nM -6.98%

NS(=O)(=O)c1cc2c(cc1Cl)NCNS2(=O)=O [hydrochlorothiazide]
inactive: 1 nM 3.33% | 8.33 nM 0.33% | 100 nM 0.49% | 833.33 nM 0.84% | 10000 nM -1.16%

C#Cc1cccc(Nc2ncnc3cc(OC)c(OCCCCCCC(=O)NO)cc23)c1
inactive: 1 nM 1.1% | 8.33 nM 5.38% | 100 nM -0.94% | 833.33 nM -6.89% | 10000 nM -28%

C=CCN1CCc2nc(N)sc2CC1 [talipexole]
inactive: 1 nM -0.94% | 8.33 nM 1.41% | 100 nM 0.94% | 833.33 nM -0.07% | 10000 nM -2.07%

c1ccc([C@@H]2C[C@H]2NC2CCNCC2)cc1
inactive: 1 nM -2.71% | 8.33 nM 1.14% | 100 nM 0.53% | 833.33 nM 1.44% | 10000 nM -2.6%

O=C(Nc1c[nH]nc1-c1nc2ccc(CN3CCOCC3)cc2[nH]1)NC1CC1
inactive: 1 nM 0.02% | 8.33 nM -0.1% | 100 nM 0.35% | 833.33 nM 0.87% | 10000 nM -5.1%

O=c1c(-c2ccc(O)cc2)coc2cc(O)cc(O)c12 [genistein]
inactive: 1 nM -1.79% | 8.33 nM 1.66% | 100 nM 2.02% | 833.33 nM 3.3% | 10000 nM -1.82%

CC(C)COC(=O)c1ccc(N)cc1 [isobutamben]
inactive: 1 nM -0.32% | 8.33 nM -0.5% | 100 nM -1.06% | 833.33 nM -2.97% | 10000 nM 1.5%

O=S(=O)(N[C@H]1CC[C@@](c2cc(F)ccc2F)(S(=O)(=O)c2ccc(Cl)cc2)CC1)C(F)(F)F
inactive: 1 nM 2.61% | 8.33 nM 4.08% | 100 nM -0.09% | 833.33 nM -2.63% | 10000 nM -2.01%

CCOc1nc2cccc(C(=O)O)c2n1Cc1ccc(-c2ccccc2-c2noc(=O)[nH]2)cc1 [azilsartan]
inactive: 1 nM 0.19% | 8.33 nM 1.58% | 100 nM 2.59% | 833.33 nM 2.65% | 10000 nM 0.22%
